Measured values reported in paper PMC7862700, “An all-to-all approach to the identification of sequence-specific readers for epigenetic DNA modifications on cytosine”.

Assays:
Assay in all cases: DAPPL (digital affinity profiling via proximity ligation, sequencing); 10 mM Tris-HCl pH 7.5, 50 mM NaCl, 1 mM DTT, 4% glycerol, room temperature, 30 min; GST-TFs on glutathione beads, 16-mer random dsDNA library, 0.1% formaldehyde crosslink after washing; high values mean tight binding
FEV = target: T1, FEV (Homo sapiens, UniProt Q99581 1-238); conditions: protein: recombinant; tags: N-terminal GST; dsDNA, one strand shown
T1 sequence: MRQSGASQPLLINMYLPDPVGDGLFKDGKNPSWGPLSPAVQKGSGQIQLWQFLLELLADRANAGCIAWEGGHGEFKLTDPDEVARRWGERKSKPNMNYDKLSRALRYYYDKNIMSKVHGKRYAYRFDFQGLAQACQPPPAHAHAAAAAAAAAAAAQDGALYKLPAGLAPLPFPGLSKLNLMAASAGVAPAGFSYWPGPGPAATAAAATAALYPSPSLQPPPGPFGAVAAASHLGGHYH
Procedure, shortened: (§1)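 Binding signal is given per hexamer as its read frequency for a factor divided by its frequency in the tag-only sample. GST-fused human transcription factors were expressed in yeast, captured on glutathione beads, barcoded with DNA and pooled with that sample, then incubated with 200 nmole of a 16-mer random double-stranded DNA library in Tris/NaCl/DTT/glycerol buffer for 30 min at room temperature. The pools were then washed, crosslinked, proximity-ligated, amplified by PCR and sequenced on an Illumina NextSeq500.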

ETV5 = ETV5 (Homo sapiens, UniProt P41161 1-510); conditions: protein: recombinant; tags: N-terminal GST; dsDNA, one strand shown
Procedure, shortened: as §1

HSF1 = HSF1 (Homo sapiens, UniProt Q00613 1-529); conditions: protein: recombinant; tags: N-terminal GST; chain copies: 3; dsDNA, one strand shown
Procedure, shortened: as §1

SPIC = target: T2, SPIC (Homo sapiens, UniProt Q8N5J4 1-248); conditions: protein: recombinant; tags: N-terminal GST; dsDNA, one strand shown
T2 sequence: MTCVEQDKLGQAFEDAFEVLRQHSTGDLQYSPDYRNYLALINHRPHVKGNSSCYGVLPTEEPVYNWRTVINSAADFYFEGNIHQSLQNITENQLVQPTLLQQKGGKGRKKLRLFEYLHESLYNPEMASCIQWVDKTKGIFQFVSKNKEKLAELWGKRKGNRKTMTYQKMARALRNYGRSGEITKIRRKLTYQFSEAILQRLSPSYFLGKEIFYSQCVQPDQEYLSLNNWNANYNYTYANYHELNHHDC
Procedure, shortened: as §1

ELF4 = ELF4 (Homo sapiens, UniProt Q99607 1-663); conditions: protein: recombinant; tags: N-terminal GST; dsDNA, one strand shown
Procedure, shortened: as §1

ELK4 = target: T3, ELK4 (Homo sapiens, UniProt P28324-2 1-405); conditions: protein: recombinant; tags: N-terminal GST; dsDNA, one strand shown
T3 sequence: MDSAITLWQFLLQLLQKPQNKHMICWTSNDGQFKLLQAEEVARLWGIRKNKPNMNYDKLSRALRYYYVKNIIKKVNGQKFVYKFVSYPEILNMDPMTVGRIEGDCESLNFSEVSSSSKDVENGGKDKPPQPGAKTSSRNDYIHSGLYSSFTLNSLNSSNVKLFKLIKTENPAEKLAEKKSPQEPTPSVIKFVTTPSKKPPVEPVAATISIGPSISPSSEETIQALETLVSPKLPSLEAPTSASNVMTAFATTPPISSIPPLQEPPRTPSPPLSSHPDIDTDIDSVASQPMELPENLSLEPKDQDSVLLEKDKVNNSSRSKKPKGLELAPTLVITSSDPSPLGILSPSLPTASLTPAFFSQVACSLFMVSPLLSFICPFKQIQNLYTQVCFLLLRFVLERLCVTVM
Procedure, shortened: as §1

ETV2 = target: T4, ETV2 (Homo sapiens, UniProt O00321 1-342); conditions: protein: recombinant; tags: N-terminal GST; dsDNA, one strand shown
T4 sequence: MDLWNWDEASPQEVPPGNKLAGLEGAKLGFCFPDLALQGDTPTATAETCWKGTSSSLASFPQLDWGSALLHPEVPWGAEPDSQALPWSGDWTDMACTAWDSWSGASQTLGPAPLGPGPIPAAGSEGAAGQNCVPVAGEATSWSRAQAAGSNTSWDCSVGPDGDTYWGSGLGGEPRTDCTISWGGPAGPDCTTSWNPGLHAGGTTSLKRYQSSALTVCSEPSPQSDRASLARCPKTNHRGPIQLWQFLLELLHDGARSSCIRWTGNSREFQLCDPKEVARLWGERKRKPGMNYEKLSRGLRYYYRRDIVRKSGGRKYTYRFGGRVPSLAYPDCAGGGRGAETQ
Procedure, shortened: as §1

ELF3 = target: T5, ELF3 (Homo sapiens, UniProt P78545 1-371); conditions: protein: recombinant; tags: N-terminal GST; dsDNA, one strand shown
T5 sequence: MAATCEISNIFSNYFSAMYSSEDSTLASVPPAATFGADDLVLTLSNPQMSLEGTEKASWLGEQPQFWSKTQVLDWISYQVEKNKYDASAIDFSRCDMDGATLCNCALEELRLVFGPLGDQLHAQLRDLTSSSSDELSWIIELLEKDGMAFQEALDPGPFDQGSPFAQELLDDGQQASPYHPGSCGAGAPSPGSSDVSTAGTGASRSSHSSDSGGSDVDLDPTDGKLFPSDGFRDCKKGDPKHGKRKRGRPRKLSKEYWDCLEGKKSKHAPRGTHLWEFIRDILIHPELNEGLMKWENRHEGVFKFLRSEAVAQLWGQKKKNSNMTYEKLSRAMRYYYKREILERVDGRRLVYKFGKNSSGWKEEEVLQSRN
Procedure, shortened: as §1

CRX = CRX (Homo sapiens, UniProt O43186 1-299); conditions: protein: recombinant; tags: N-terminal GST; dsDNA, one strand shown
Procedure, shortened: as §1

Chain of CRX (O43186 whole entry): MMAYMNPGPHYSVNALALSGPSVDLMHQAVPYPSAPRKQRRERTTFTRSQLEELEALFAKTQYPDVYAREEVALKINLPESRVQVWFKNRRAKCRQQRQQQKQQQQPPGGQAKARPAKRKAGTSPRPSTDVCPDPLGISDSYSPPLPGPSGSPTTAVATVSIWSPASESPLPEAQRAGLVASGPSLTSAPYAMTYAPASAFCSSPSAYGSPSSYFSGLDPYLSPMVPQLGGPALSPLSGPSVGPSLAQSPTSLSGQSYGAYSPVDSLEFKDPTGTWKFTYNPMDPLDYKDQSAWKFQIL
Chain of ETV5 (P41161 whole entry): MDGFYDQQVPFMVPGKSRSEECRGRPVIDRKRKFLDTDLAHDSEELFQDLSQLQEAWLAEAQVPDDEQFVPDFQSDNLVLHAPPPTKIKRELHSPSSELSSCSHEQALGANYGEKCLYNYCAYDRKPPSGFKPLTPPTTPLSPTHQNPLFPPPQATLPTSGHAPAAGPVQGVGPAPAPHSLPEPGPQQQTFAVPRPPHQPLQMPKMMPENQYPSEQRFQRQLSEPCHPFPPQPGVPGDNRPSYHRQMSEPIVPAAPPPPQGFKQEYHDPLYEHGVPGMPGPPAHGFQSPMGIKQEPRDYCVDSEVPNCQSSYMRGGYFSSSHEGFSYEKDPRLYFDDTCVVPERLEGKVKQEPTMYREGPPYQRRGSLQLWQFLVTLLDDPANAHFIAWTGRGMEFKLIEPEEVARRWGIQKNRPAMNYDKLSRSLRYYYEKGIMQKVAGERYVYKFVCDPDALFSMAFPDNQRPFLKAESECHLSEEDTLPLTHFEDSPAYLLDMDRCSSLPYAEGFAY
Chain of HSF1 (Q00613 whole entry): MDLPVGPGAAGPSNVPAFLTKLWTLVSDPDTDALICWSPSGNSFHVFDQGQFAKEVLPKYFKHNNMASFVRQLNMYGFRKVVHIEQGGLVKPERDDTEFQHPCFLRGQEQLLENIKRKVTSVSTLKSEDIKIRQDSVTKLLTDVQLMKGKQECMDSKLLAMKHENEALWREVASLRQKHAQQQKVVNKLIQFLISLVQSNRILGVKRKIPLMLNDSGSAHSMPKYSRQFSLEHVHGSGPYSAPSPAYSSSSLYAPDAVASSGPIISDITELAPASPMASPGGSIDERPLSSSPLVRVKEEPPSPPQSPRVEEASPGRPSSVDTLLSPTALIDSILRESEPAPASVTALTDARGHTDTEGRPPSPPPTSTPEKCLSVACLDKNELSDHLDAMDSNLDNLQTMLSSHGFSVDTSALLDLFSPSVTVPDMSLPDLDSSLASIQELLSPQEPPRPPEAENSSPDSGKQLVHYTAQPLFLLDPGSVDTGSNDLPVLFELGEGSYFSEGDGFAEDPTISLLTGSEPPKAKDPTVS
Chain of ELF4 (Q99607 whole entry): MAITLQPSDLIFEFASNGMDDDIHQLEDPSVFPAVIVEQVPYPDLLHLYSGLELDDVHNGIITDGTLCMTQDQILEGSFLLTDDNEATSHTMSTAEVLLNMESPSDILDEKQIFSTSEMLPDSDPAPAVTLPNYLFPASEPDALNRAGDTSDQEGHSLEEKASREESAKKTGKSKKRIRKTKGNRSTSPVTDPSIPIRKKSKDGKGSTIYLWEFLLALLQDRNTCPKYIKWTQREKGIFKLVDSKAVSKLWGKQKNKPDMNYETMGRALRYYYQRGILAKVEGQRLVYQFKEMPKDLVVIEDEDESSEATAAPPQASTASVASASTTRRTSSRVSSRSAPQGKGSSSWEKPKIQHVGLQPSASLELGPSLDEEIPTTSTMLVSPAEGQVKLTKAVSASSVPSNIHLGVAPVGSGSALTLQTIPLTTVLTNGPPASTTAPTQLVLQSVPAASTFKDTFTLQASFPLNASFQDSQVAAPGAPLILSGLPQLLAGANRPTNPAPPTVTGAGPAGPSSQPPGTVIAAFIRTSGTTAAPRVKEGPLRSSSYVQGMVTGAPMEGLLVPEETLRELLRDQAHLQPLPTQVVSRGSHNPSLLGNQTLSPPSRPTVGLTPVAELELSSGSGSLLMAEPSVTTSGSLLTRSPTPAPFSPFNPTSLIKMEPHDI

## TACTAT
FEV
  binding signal: 1.31 fold enrichment (6-mer frequency, TF over GST control)
ETV5
  binding signal: 1.31 fold enrichment (6-mer frequency, TF over GST control)
HSF1
  binding signal: 1.37 fold enrichment (6-mer frequency, TF over GST control)
SPIC
  binding signal: 1.45 fold enrichment (6-mer frequency, TF over GST control)
ELF4
  binding signal: 1.35 fold enrichment (6-mer frequency, TF over GST control)
ELK4
  binding signal: 1.33 fold enrichment (6-mer frequency, TF over GST control)
ETV2
  binding signal: 1.4 fold enrichment (6-mer frequency, TF over GST control)
ELF3
  binding signal: 1.2 fold enrichment (6-mer frequency, TF over GST control)
CRX
  binding signal: 1.48 fold enrichment (6-mer frequency, TF over GST control)
